This is an account of results in PubChem BioAssay.

Activity calls are given as the source filed them.

The test system of experiment [1] is Plasmodium falciparum Sir2 (PF13_0152, Sir2A). The experiment is described as follows: Plasmodium falciparum Sir2A binding compounds – biochemical, small-molecule microarray, 635 nm fluorescence, primary screen (AID 1098).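 Also: score merges spot fluorescence intensity with its signal-to-noise ratio.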 The settings on record: fluorescence 635 nm, higher = more signal.
The nature of experiment [2]: probe aDKK1 binding to arrayed compounds – biochemical, biotinylated probe, 635/667 nm fluorescence, primary screen (AID 1099).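 Also: score merges 667nm spot fluorescence with signal to noise across triplicate slides; reference of the scale not given here.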 The settings on record: small-molecule microarray, higher = more signal.
A short description of experiment [3]: probe aCHRDL2 binding to arrayed compounds – biochemical, biotinylated probe, 635/667 nm fluorescence, primary screen (AID 1100). Conditions: small-molecule microarray, higher = more signal.
Experiment [4] can be described thus: change in splice reporter luminescence, either direction, cell-based, HEK293, spliceosome inhibition project, primary screen (AID 1101).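 Also: HEK293 cells carrying a splicing-competent luciferase reporter gene; test concentration not given here.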 The settings on record: HEK293 splicing luciferase reporter, 24 h, higher = more signal, called active from +8 up or from −8 down. A general note: Reporter assays use an easily measured gene product as a stand-in for the process of interest.

Experiment [5] deals with Fibroblast growth factor 10 (Homo sapiens) (UniProt O15520). Nature of the experiment: compounds binding fibroblast growth factor 10 – biochemical, small-molecule microarray, 635 nm fluorescence, primary screen (AID 1102). Conditions: FGF10 binding, fluorescence 635 nm, higher = more signal.
Experiment [6] deals with glycogen synthase kinase-3 (GSK3A per assay name; protocol says GSK3B). Nature of the experiment: compounds binding glycogen synthase kinase-3 – biochemical, small-molecule microarray, 635 nm fluorescence, GSK3A, primary screen (AID 1103). Also: the record names both GSK3A and GSK3B. The settings on record: fluorescence 635 nm, higher = more signal.
Experiment [7] deals with Epidermal growth factor receptor (Homo sapiens) (UniProt P00533). Nature of the experiment: compounds binding epidermal growth factor receptor – biochemical, small-molecule microarray, 635 nm fluorescence, primary screen (AID 1104).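 Also: score merges 667 nm emission intensity with spot signal to noise over triplicate slides.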 Conditions: EGFR binding, higher = more signal.
The target of experiment [8] is Follistatin-related protein 3 (Homo sapiens) (UniProt O95633). Nature of the experiment: compounds binding follistatin-related protein 3 – biochemical, small-molecule microarray, 635 nm fluorescence, primary screen (AID 1105).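 Also: score merges emission near 667 nm and signal to noise per printed spot across three slides.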 The settings on record: FSTL3 binding, higher = more signal.
The target of experiment [9] is Dickkopf-related protein 1 (Homo sapiens) (UniProt O94907). The experiment is described as follows: small molecules binding DKK1 protein – biochemical, small-molecule microarray, 635 nm fluorescence scan, primary screen (AID 1106).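 Also: score merges emission near 667 nm with signal to noise over three replicate slides.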 The settings on record: higher = more signal.
Experiment [10] has as its system Inhibin beta A chain (activin A). The experiment is described as follows: small molecules binding activin A – biochemical, small-molecule microarray, 635 nm fluorescence scan, primary screen (AID 1107).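 Also: mouse activin A protein probed at 4.33 µg/mL on printed slides; score merges bound-protein fluorescence near 667 nm with spot signal-to-noise.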 Conditions: INHBA, higher = more signal.

Chain of Epidermal growth factor receptor (Homo sapiens) (P00533 whole entry, looked up): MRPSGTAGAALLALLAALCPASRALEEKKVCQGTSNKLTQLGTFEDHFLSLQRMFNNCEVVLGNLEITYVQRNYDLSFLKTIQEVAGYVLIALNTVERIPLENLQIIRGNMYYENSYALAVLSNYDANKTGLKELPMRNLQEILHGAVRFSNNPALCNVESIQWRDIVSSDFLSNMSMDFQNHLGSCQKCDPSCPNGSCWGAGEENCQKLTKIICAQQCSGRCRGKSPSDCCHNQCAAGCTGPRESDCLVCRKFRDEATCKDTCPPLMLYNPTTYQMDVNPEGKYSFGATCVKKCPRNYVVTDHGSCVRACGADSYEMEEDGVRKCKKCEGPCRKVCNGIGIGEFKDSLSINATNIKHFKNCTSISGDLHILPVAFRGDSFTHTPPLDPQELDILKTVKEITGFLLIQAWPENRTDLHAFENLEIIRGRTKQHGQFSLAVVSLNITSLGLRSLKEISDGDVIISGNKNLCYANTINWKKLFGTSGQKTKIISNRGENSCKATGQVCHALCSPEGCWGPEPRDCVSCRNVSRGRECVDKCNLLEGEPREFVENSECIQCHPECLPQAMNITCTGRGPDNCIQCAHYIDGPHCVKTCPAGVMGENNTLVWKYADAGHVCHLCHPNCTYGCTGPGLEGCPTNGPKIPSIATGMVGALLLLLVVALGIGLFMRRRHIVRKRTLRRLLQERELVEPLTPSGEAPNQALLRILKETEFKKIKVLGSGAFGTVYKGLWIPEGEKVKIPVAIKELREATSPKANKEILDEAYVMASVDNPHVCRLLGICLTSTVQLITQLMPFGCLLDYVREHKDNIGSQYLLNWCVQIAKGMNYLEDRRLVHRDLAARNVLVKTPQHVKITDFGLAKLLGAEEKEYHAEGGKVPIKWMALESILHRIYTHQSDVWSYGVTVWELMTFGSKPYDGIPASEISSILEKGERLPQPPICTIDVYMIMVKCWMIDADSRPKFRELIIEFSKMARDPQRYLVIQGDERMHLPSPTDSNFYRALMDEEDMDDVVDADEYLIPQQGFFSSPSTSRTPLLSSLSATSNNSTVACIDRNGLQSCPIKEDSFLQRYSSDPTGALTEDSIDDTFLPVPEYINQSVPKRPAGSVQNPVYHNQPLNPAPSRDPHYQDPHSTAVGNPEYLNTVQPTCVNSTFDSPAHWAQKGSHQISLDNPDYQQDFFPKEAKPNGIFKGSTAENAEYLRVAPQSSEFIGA
Chain of Follistatin-related protein 3 (Homo sapiens) (O95633 whole entry, looked up): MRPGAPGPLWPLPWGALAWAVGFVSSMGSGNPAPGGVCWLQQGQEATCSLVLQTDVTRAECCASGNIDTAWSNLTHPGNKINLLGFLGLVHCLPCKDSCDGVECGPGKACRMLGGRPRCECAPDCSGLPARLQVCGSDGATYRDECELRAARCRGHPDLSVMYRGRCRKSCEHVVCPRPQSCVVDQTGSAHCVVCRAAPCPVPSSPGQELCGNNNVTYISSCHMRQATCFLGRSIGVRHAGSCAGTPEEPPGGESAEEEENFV
Chain of Dickkopf-related protein 1 (Homo sapiens) (O94907 whole entry, looked up): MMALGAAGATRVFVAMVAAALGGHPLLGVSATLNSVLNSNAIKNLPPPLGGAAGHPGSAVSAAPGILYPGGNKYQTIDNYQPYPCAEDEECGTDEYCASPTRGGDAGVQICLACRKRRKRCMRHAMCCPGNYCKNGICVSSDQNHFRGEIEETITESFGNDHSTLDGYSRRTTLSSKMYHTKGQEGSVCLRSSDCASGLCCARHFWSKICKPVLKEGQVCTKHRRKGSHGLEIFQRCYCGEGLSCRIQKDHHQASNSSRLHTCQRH
Chain of Fibroblast growth factor 10 (Homo sapiens) (O15520 whole entry, looked up): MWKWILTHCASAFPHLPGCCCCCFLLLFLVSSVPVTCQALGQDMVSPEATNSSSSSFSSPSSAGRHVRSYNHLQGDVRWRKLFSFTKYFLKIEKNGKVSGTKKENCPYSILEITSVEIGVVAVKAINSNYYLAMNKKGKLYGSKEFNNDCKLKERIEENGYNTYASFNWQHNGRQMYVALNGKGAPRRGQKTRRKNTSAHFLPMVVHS

Consider `COC(=O)c1c2oc(c1C(=O)OC)C(=O)N[C@@H](C(C)C)Cn1cc(nn1)C1(CCCCC1)NC(=O)N[C@H](CO)CC2`, for which the composite z-score is 1.68 in experiment [1]; -0.324 in [2]; -0.288 in [3]; 0.408 in experiment [5]; 0.0356 in experiment [6]; -0.375 in experiment [7]. Further, the composite z-score was -0.0824 in experiment [8], 0.145 in [9] and -0.462 in experiment [10]. In experiment [4], the z-score was 0.343 (inactive).
Take `CO[C@H]1O[C@H](CO)[C@@H](OC(=O)Nc2ccccc2-c2ccccc2)[C@H](OC(=O)Nc2ccccc2-c2ccccc2)[C@@H]1OC(=O)Nc1ccccc1-c1ccccc1`: the composite z-score is 1.63 in experiment [1]; 0.408 in [2]; 0.625 in experiment [3]; 1.43 in experiment [5]; 1.12 in [6]; -0.168 in experiment [7]. Further, the composite z-score in experiment [8] stood at 1.03; in [9] it was 0.208; in [10], 0.0923. Further, the z-score in experiment [4] was 0.389 (inactive).
As to `C=C(CCCC)C(=O)CC[C@H](OC(=O)c1cccnc1)c1ccc(OCCO)cc1`, the composite z-score is 0.142 in [1]; -0.117 in experiment [2]; 0.27 in experiment [3]; -0.0659 in experiment [5]; -0.0084 in [6]; -0.317 in experiment [7]. The values for the composite z-score in [8], in [9] and in [10] were -0.173, 0.183 and 0.877, respectively. The z-score in experiment [4] is 0.98 (inactive).
For `CC(C)CN1C(=O)[C@@]2(c3ccc([N+](=O)[O-])cc3)CC(=O)N(C3CCCCC3)[C@@H]2c2ccc(CO)cc21`, the composite z-score is 0.103 in [1]; -0.0495 in experiment [2]; 0.867 in experiment [3]; -0.935 in experiment [5]; -1.27 in experiment [6]; -1.31 in experiment [7]. The composite z-score in [8] is -1.21; in experiment [9] it was -1.38; in experiment [10] it was 0.294. In [4], the z-score was 0.256 (inactive).
In the case of `C#CCOc1ccc(C[C@@H](C(=O)OC)N(CC#C)[C@@H](/C=C/C2CC2)[C@H](O)Cc2ccccc2)cc1`, the composite z-score in [1] is -0.103; in experiment [2], -0.285; in experiment [3] it was 0.846; in experiment [5], -0.327; in [6], -0.829; in experiment [7], -0.92. Also, the results for the composite z-score in [8], in experiment [9] and in experiment [10] were -0.806, -0.429 and 0.899, respectively. Besides, the z-score in experiment [4] was 0.0683 (inactive).
Regarding `COC(=O)c1c(CC[C@@H](CO)NC(=O)NCCc2c[nH]c3ccccc23)oc(C(=O)Cc2ccccc2)c1C(=O)OC`, the composite z-score is 0.176 in experiment [1]; -0.281 in [2]; -0.805 in experiment [3]; 0.48 in experiment [5]; 0.429 in experiment [6]; 0.398 in [7]. The composite z-score in experiment [8] was found to be 0.321; in experiment [9] it was 0.263; in experiment [10], 0.553. For the same compound, the z-score in [4] is -0.251 (inactive).
As to `C=CCN1C(=O)[C@]2(Cc3ccccc3)N=C(c3ccc(OCCCO)cc3)O[C@@H]2c2ccccc21`, the composite z-score came to 1.16 in [1]; 0.0729 in [2]; 0.795 in experiment [3]; 0.755 in [5]; 1.27 in experiment [6]; 0.781 in experiment [7]. The composite z-score was determined as 0.878 in experiment [8], 0.547 in experiment [9] and 1.13 in [10]. Also, in experiment [4], the z-score is -1.37 (inactive).
On to `C=CC[C@]1(C(=O)NCc2ccccc2)N=C(c2ccc(OCCCO)cc2)O[C@H]1c1ccccc1CN=[N+]=[N-]`, for which the composite z-score in experiment [1] came out at 1.51; in experiment [2], 0.709; in experiment [3] it was 0.899; in experiment [5], 1.19; in experiment [6] it was 1.24; in experiment [7], 0.171. Besides, the composite z-score in [8] worked out at 1.39; in experiment [9], 0.607; in [10], 0.835. Further, the z-score in [4] is -0.169 (inactive).
On to `O=C1OCCC=C[C@H]2OC34C=CCN(CCN5CCOCC5)C(=O)[C@H]3N(CCCCCO)C(=O)[C@@H]4C12` (stereo not given in full), for which the composite z-score is 1.44 in experiment [1]; -0.235 in experiment [2]; -0.111 in experiment [3]; -0.35 in experiment [5]; 0.454 in experiment [6]; -0.509 in experiment [7]. Also, the composite z-score is -0.379 in experiment [8], -0.041 in [9] and -0.309 in experiment [10]. Also, the z-score in experiment [4] was -0.78 (inactive).
For `[N-]=[N+]=NCc1ccccc1[C@@H]1OC(c2ccc(OCCCO)cc2)=N[C@]1(CCS(=O)(=O)c1ccccc1)C(N)=O`, the composite z-score came to 1.32 in experiment [1]; 0.775 in [2]; 1.01 in [3]; 1.6 in experiment [5]; 1.32 in experiment [6]; 0.588 in experiment [7]. Further, the composite z-score in experiment [8] was determined as 1.41; in experiment [9], 1.47; in experiment [10], 1.3. Further, the z-score in experiment [4] was 0.25 (inactive).
Turning to `C=CCOC(=O)[C@H]1[C@@H]2C(=O)O[C@@H](c3ccccc3)[C@@H](c3ccccc3)N2[C@@H](c2ccc(OCCOC(=O)[C@H]3C[C@H]4C(=O)N[C@@H](CCCCN(C)C)C(=O)N4[C@H]3c3cccc(OCCO)c3)cc2)[C@]12C(=O)Nc1ccc(I)cc12`, the composite z-score in [1] was 0.79; in experiment [2], -0.267; in [3] it was -0.254; in experiment [5] it was 1.32; in experiment [6], 1.16; in experiment [7] it was 0.527. Besides, the composite z-score in [8] was found to be 1.46; in experiment [9] it was 1.07; in [10] it was 1.11. Moreover, the z-score in experiment [4] is 1.52 (inactive).
For the compound `Cc1ccc(S[C@]2(C(=O)O)CC(=O)N(C(C)C)[C@@H]2c2ccc(CO)cc2)cc1`, the composite z-score in [1] was 0.161; in experiment [2], -0.11; in experiment [3] it was 0.34; in [5] it was 0.224; in experiment [6], -0.207; in [7], -0.468. The composite z-score in experiment [8] amounted to 0.147; in experiment [9] it was 0.0142; in experiment [10] it was 0.754. For the same compound, the z-score in experiment [4] was -0.448 (inactive).
Consider `CCOC(=O)C[C@H]1[C@H](OC(=O)c2ccc(C(=O)c3ccccc3)cc2)[C@@H](NC(=O)c2ccccc2)c2cc(OCCCO)ccc2N1C(=O)c1ccccc1`, for which the composite z-score in experiment [1] is 0.576; in experiment [2], 0.188; in experiment [3], -0.0053; in [5] it was 0.656; in experiment [6] it was 0.0643; in experiment [7] it was 0.168. The composite z-score turned out to be 0.84 in [8], 0.112 in [9] and 0.136 in experiment [10]. For the same compound, the z-score in [4] is 0.0733 (inactive).
In the case of `O=C1[C@@]23C=C(Br)[C@H](C[C@@H]2COC3)[C@]12CO2`, the composite z-score in experiment [1] was -1.5; in experiment [2], -0.183; in experiment [3], -0.188; in experiment [5], -0.573; in experiment [6] it was -0.88; in experiment [7] it was -1.24. Further, the composite z-score in experiment [8] was -0.858; in experiment [9], -0.297; in experiment [10] it was 1.69. In addition, in experiment [4], the z-score was 1.91 (inactive).
For the compound `CCOC(=O)C[C@H]1[C@H](OC(=O)c2cc3ccccc3oc2=O)[C@@H](NC(=O)CC(C)C)c2cc(OCCCO)ccc2N1C(=O)c1ccccc1`, the composite z-score is 0.0288 in [1]; -0.179 in experiment [2]; -0.428 in [3]; 0.644 in experiment [5]; 0.53 in experiment [6]; 0.393 in [7]. Also, the values for the composite z-score in experiment [8], in experiment [9] and in experiment [10] were 0.358, 0.371 and -0.0294, respectively. In addition, the z-score in experiment [4] was -1.04 (inactive).
For `C=CCC(OC(C)=O)[C@@H]1[C@@H](N(Cc2ccc(-c3ccccc3)cc2)C(=O)Cc2ccc(F)cc2)c2cc(OCCCO)ccc2N1C(=O)c1ccc2ccccc2c1` (stereo not given in full), the composite z-score in [1] was -0.352; in experiment [2] it was -0.0183; in experiment [3] it was 0.345; in experiment [5] it was 0.0036; in experiment [6], 0.0557; in experiment [7] it was 0.0144. Besides, the composite z-score in experiment [8] is 0.268; in [9] it was -0.4; in [10], 1.18. In addition, in [4], the z-score is -0.519 (inactive).
